This note sets out measurements from PubChem BioAssay.

The source made the active and inactive calls.

Test [1] is described as follows: optical density shifts of acrAB sulA E. coli – strain DRC41, OD650, 48 h, E. coli filamentation inducer project, primary screen (AID 1152).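 Also: E. coli MC1000 strain DRC41 lacking acrAB efflux pump and sulA.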 The following applies: higher = more signal, called active from +8 up or from −8 down.
A short description of test [2]: probe aLefty1 binding on compound microarray – biochemical, small-molecule microarray, 635/667 nm fluorescence, primary screen (AID 1153).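 Also: score merges spot fluorescence with signal-to-noise ratio from the scanned slide images.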 The following applies: higher = more signal.
The nature of test [3]: plasmodial surface anion channel blockers, osmotic lysis – cell-based, P. falciparum Indochina, OD700, 1 h, primary screen (AID 1154). The following applies: P. falciparum Indochina infected RBC osmotic lysis, higher = more signal, called active from +8 up or from −8 down.
Test [4] is described as follows: plasmodial surface anion channel blockers, osmotic lysis – cell-based, P. falciparum Indochina, OD700, 2 h, primary screen (AID 1155).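 Also: lysis reports solute entry through the parasite surface anion channel PSAC.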 The following applies: P. falciparum Indochina infected erythrocytes, higher = more signal, called active from +8 up or from −8 down.
Test [5] is described as follows: changes in parasitized red cell lysis, either direction – P. falciparum Indochina, OD700, 3 h, PSAC antagonist project, primary screen (AID 1156). The following applies: P. falciparum-infected erythrocytes, osmotic lysis, higher = more signal, called active from +8 up or from −8 down.
Test [6] is described as follows: plasmodial surface anion channel blockers, osmotic lysis – cell-based, P. falciparum Indochina, OD700, 18 h, primary screen (AID 1157). The following applies: P. falciparum Indochina infected erythrocytes, osmotic lysis OD700, 18 h; higher = more signal, called active from +8 up or from −8 down.
Test [7] in a line: S6 kinase pathway phospho-S6 level changes – cell-based, A549, cytoblot, luminescence, serum-stimulated, primary screen (AID 1158).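 Also: serum-stimulated A549 lung adenocarcinoma cells; signal is phosphorylated S6 detected by cytoblot immunostaining with HRP secondary.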 The following applies: 5 h, higher = more signal.
Test [8] addresses NADPH oxidase 2 (Homo sapiens) (UniProt P04839). The experiment in a line: compounds shifting NOX2 Amplex Red fluorescence – cell-based, HEK293-NOX2, PMA-stimulated, NOX inhibitor project, primary screen (AID 1159). Also: test concentration not given here. The following applies: 45 min, higher = more signal, called active from +8 up or from −8 down.
The target of test [9] is NADPH oxidase 4 (Homo sapiens) (UniProt Q9NPH5). The experiment in a line: compounds shifting NOX4 Amplex Red fluorescence – cell-based, HEK293-NOX4, tetracycline-induced, NOX inhibitor project, primary screen (AID 1160). The following applies: HEK293-NOX4, Amplex Red H2O2 fluorescence, 45 min; higher = more signal, called active from +8 up or from −8 down.
Test [10] deals with NADPH oxidase 5 (Homo sapiens) (UniProt Q96PH1). Briefly: compounds shifting NOX5 Amplex Red fluorescence – cell-based, HEK293-NOX5, NOX inhibitor project, primary screen (AID 1161). The following applies: HEK293-NOX5, ionomycin, 45 min, higher = more signal.
NADPH oxidase 5 (Homo sapiens), sequence (Q96PH1 whole entry, looked up): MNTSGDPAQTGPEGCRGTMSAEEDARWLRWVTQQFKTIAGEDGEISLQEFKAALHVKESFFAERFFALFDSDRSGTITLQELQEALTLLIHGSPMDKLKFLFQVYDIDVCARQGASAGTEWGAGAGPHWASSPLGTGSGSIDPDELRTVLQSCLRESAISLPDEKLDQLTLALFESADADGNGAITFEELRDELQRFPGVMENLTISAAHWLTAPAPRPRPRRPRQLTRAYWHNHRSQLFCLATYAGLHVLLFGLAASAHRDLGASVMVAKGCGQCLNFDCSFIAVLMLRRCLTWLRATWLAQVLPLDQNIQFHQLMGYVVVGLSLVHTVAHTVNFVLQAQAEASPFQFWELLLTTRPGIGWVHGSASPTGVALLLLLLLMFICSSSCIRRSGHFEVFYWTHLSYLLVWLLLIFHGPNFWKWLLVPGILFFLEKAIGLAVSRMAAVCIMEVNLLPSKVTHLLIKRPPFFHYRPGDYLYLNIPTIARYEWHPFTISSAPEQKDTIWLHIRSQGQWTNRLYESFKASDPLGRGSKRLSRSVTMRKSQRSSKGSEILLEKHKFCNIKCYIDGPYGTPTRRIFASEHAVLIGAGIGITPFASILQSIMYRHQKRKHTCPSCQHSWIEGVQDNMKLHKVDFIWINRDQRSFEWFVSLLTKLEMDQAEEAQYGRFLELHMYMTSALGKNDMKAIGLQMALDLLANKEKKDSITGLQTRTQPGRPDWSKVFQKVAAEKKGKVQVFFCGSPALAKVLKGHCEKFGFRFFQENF

NADPH oxidase 2 (Homo sapiens), sequence (P04839 whole entry, looked up): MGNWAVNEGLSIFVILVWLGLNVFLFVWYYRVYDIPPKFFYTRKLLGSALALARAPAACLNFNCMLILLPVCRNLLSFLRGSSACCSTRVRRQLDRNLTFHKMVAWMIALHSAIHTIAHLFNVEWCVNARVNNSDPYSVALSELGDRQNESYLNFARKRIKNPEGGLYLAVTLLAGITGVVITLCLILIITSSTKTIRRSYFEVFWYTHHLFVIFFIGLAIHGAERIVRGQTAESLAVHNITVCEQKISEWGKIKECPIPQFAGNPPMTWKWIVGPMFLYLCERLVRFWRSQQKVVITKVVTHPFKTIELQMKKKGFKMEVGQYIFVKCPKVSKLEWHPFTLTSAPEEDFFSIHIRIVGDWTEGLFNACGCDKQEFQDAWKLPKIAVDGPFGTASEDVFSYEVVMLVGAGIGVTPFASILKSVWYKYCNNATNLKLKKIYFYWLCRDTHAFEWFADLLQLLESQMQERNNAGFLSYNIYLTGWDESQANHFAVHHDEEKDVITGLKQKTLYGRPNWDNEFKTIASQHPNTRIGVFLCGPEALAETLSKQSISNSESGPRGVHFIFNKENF
NADPH oxidase 4 (Homo sapiens), sequence (Q9NPH5 whole entry, looked up): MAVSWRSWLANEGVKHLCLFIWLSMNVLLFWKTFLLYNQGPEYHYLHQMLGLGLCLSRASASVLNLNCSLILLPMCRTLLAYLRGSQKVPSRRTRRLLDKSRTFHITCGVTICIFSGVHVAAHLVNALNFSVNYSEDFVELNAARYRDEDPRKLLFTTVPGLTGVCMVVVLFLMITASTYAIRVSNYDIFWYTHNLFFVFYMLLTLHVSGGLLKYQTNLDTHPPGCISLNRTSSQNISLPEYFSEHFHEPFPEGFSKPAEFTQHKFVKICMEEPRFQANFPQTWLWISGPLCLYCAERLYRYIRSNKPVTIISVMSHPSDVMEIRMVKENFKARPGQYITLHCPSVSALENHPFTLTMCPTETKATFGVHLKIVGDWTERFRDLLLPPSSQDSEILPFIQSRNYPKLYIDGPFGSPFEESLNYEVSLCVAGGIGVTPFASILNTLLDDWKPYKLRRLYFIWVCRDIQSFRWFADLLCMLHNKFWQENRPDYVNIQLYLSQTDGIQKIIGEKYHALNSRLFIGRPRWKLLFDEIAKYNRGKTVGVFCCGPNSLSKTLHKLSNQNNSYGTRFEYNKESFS

Turning to `COc1ccc(CCNC(=O)[C@@]2(Sc3ccc(C)cc3)CC(=O)N(Cc3ccccc3Cl)[C@@H]2c2ccc(CO)cc2I)cc1`, the z-score in test [1] was 0.265 (inactive); in test [3] it was 9.86 (active); in test [4], 0.902 (inactive); in test [5], 1.53 (inactive); in test [6] it was 0.231 (inactive); in [7] it was 0.0671. Further, the z-score is 1.54 (inactive) in test [8], -1.54 (inactive) in test [9] and 1.32 in test [10]. The composite z-score in [2] was determined as 0.198.

For `CCOC(=O)C1=CCC(C(C)(C)C)N(S(=O)(=O)c2ccc(C)cc2)C1` (stereo not given), the z-score in test [1] was -1.32 (inactive); in [3] it was 1.53 (inactive); in [4] it was 0.768 (inactive); in test [5], 0.281 (inactive); in [6] it was 0.289 (inactive); in test [7], -0.693. For the same molecule, the z-score in [8] is -0.124 (inactive); in test [9], -1.21 (inactive); in test [10], 0.194. The molecule further yielded a composite z-score in [2] of 0.0494.

Take `C=C(CCCC)C(=O)CC[C@H](OC(=O)c1cccnc1)c1cccc(OCCO)c1`: the z-score in [1] is -0.03 (inactive); in test [3], 20.7 (active); in [4], 4.33 (inactive); in test [5], 1.83 (inactive); in test [6], 1.19 (inactive); in test [7] it was 0.0701. In addition, the values for the z-score in test [8], in [9] and in test [10] were -0.372 (inactive), -0.417 (inactive) and -2.11, respectively. In addition, the composite z-score in [2] was -0.147.

In the case of `C=CCC(OC(C)=O)[C@@H]1[C@@H](N(Cc2ccc(-c3cccc(C(F)(F)F)c3)o2)C(=O)c2ccc(C)cc2)c2cc(OCCCO)ccc2N1C(=O)c1ccc(-c2ccccc2)cc1` (stereo not given in full), the z-score in test [1] is 1.35 (inactive); in [3] it was 1.93 (inactive); in test [4] it was 0.705 (inactive); in test [5], -0.0802 (inactive); in test [6] it was -0.0352 (inactive); in test [7], -0.047. In addition, the z-score in test [8] is -3.28 (inactive); in [9], 0.822 (inactive); in test [10] it was 2.25. The composite z-score in test [2] is -0.0464.

`N#Cc1ccc(NN2C(C(O)c3cccs3)C=CC3C(=O)N(c4ccccc4)C(=O)C32)cc1` (stereo not given): the z-score in [1] was -0.127 (inactive); in [3], 5.65 (inactive); in [4], -0.131 (inactive); in test [5], 0.832 (inactive); in test [6] it was -0.741 (inactive); in [7] it was 0.578. Besides, the z-score in [8] is -2.12 (inactive); in [9], -5.34 (inactive); in test [10] it was -3.05. In test [2], this molecule yielded a composite z-score of 0.0262.

For the molecule `[N-]=[N+]=NCc1ccccc1C[C@]1(C(=O)NCCN2CCOCC2)N=C(c2ccc(OCCCO)cc2)O[C@H]1c1ccccc1N=[N+]=[N-]`, the z-score in [1] is 0.991 (inactive); in [3] it was 34.3 (active); in [4], 31.4 (active); in [5], 2.82 (inactive); in test [6], 8.68 (active); in test [7], -0.176. The z-score in test [8] is -1.69 (inactive); in test [9], 0.636 (inactive); in test [10] it was -0.368. The same molecule yielded a composite z-score in test [2] of 0.586.

Turning to `Cc1ccccc1C(O)C1C=CC2C(=O)N(C)C(=O)C2N1N1CCCCC1` (stereo not given), the z-score in [1] is -1.52 (inactive); in [3] it was 0.234 (inactive); in test [4], 0.479 (inactive); in [5], 0.126 (inactive); in [6], 1.02 (inactive); in [7] it was -0.467. Also, the z-score is -0.182 (inactive) in test [8], 0.0457 (inactive) in [9] and -1.46 in test [10]. The molecule further displayed a composite z-score in test [2] of 0.563.

Turning to `CCCCCN1CC=CC23O[C@@H]4/C=C\CCC(C)OC(=O)C4[C@H]2C(=O)N(CCCCCO)[C@@H]3C1=O` (stereo not given in full), the z-score in test [1] is 2.65 (inactive); in test [3], 0.42 (inactive); in test [4], -0.524 (inactive); in [5], -0.935 (inactive); in test [6] it was -0.875 (inactive); in test [7], 0.832. Besides, the z-score in test [8] was 1.03 (inactive); in test [9] it was -0.177 (inactive); in test [10], 1.45. The molecule also came in with a composite z-score in test [2] of -0.493.

For `O=C1O[C@@H](c2ccccc2)[C@@H](c2ccccc2)N2[C@@H](c3ccc(O)cc3)[C@]3(C(=O)Nc4ccc(C#CC5=CCCCC5)cc43)[C@@H](C(=O)O)[C@H]12`, the z-score in [1] is 4.17 (inactive); in [3], -2.7 (inactive); in test [4], -2.38 (inactive); in test [5] it was -9.62 (active); in [6], -3.16 (inactive); in test [7], 3.05. In addition, the results for the z-score in [8], in test [9] and in test [10] were 0.896 (inactive), -2.76 (inactive) and -1.01, respectively. Besides, in [2], the composite z-score is 0.112.

Take `CC(=O)NCCCC[C@@H]1NC(=O)[C@@H]2C[C@H](C(=O)NCCCCCCNC(=O)CS)[C@H](c3ccc(O)cc3)N2C1=O`: the z-score in test [1] was -0.644 (inactive); in test [3], 3.73 (inactive); in test [4] it was 0.2 (inactive); in test [5], -1.8 (inactive); in test [6] it was 0.0805 (inactive); in test [7] it was -0.0593. Further, the z-score in [8] was 0.897 (inactive); in test [9] it was -0.173 (inactive); in [10], -0.697. In addition, in test [2], the composite z-score was determined as 0.0494.

For `CC(C)C(=C=CC[C@H](O)c1ccccc1OCCO)C[C@H](O)c1ccccn1`, the z-score in test [1] is 0.843 (inactive); in [3], 4.75 (inactive); in test [4], 0.673 (inactive); in [5], 2.42 (inactive); in test [6], 0.454 (inactive); in [7] it was 1.16. Further, the figures for the z-score in [8], in [9] and in [10] were -0.222 (inactive), -0.323 (inactive) and -1.28, respectively. In addition, in [2], the composite z-score came to 0.129.

As to `Cc1ccc(F)cc1S(=O)(=O)N[C@@H]1CCN(Cc2ccc(-c3ccccc3)cc2)C1`, the z-score in [1] is -19.4 (active); in test [3], 13 (active); in test [4] it was 2.34 (inactive); in test [5] it was 0.349 (inactive); in test [6], 1.41 (inactive); in test [7], -0.275. Further, the z-score was 0.335 (inactive) in test [8], -1.62 (inactive) in test [9] and -1.57 in [10]. For the same molecule, the composite z-score in test [2] is 0.121.

In the case of `COc1ccc(C#Cc2ccc3c(c2)[C@]2(C(=O)N3)[C@H](C(=O)NC[C@H](O)c3ccccc3)[C@H]3C(=O)O[C@H](c4ccccc4)[C@H](c4ccccc4)N3[C@@H]2c2ccccc2OCCO)cc1`, the z-score was -0.13 (inactive) in test [1]; 1.78 (inactive) in test [3]; 1.95 (inactive) in test [4]; -0.054 (inactive) in test [5]; 1.41 (inactive) in [6]; -0.0009 in test [7]. The z-score in test [8] is 1.53 (inactive); in test [9], 0.36 (inactive); in [10], 0.24. Moreover, the composite z-score in test [2] came to 0.29.

Regarding `COC(=O)[C@@]1(Cc2ccccc2)[C@H]2c3cc(C(=O)N4CCCC4)n(C)c3C[C@H]2CN1C(=O)c1ccccc1`, the z-score in test [1] is -0.308 (inactive); in test [3], 1.54 (inactive); in [4], -0.0273 (inactive); in test [5], 0.835 (inactive); in test [6], 0.396 (inactive); in [7] it was -0.0948. Moreover, the z-score in test [8] is -0.153 (inactive); in test [9] it was -0.653 (inactive); in test [10] it was -1.45. Further, the composite z-score in [2] was 0.321.

As to `CC(C)C(=C=CC[C@@H](O)c1ccccc1OCCO)C[C@@H](O)c1ccccn1`, the z-score was -0.258 (inactive) in test [1]; 6.05 (inactive) in test [3]; 1.2 (inactive) in test [4]; 0.611 (inactive) in test [5]; 0.774 (inactive) in test [6]; -0.632 in [7]. Further, the values for the z-score in test [8], in [9] and in test [10] were 0.216 (inactive), -0.725 (inactive) and -1.6, respectively. Moreover, in test [2], the composite z-score was found to be 0.0437.

Regarding `CC(C)C(=C=CC[C@H](O)c1cccc(OCCO)c1)C[C@H](O)COCc1ccccc1`, the z-score in test [1] is 0.142 (inactive); in test [3], 12.8 (active); in [4], 2.04 (inactive); in test [5], 0.367 (inactive); in [6] it was 0.627 (inactive); in [7], -0.145. The z-score in test [8] was -1.77 (inactive); in test [9], -0.716 (inactive); in test [10], -2.13. The molecule further had a composite z-score in test [2] of 0.0455.

`COCCOC(=O)N1C(=O)[C@@]2(c3ccccc31)[C@H](c1ccc(O)cc1)N1[C@H](c3ccccc3)[C@H](c3ccccc3)OC(=O)[C@H]1[C@@H]2C(=O)N1CCc2cc(OC)c(OC)cc2C1`: the z-score is 0.682 (inactive) in test [1]; 0.428 (inactive) in [3]; -0.261 (inactive) in [4]; 0.0172 (inactive) in [5]; -1 (inactive) in test [6]; 1.55 in test [7]. Also, the z-score in test [8] is 0.343 (inactive); in test [9], 0.594 (inactive); in [10], 1.95. Moreover, the composite z-score in test [2] was -0.181.
